Measured values taken from PMC7862700, “An all-to-all approach to the identification of sequence-specific readers for epigenetic DNA modifications on cytosine”.

Tests used:
Assay in all cases: DAPPL (digital affinity profiling via proximity ligation, sequencing); 10 mM Tris-HCl pH 7.5, 50 mM NaCl, 1 mM DTT, 4% glycerol, room temperature, 30 min; GST-TFs on glutathione beads, 16-mer random dsDNA library, 0.1% formaldehyde crosslink after washing; high values mean tight binding
[1] = molecular target: T1, FLI1 (Homo sapiens, UniProt Q01543 1-452); conditions: protein: recombinant; tags: N-terminal GST; dsDNA, one strand shown
T1 sequence: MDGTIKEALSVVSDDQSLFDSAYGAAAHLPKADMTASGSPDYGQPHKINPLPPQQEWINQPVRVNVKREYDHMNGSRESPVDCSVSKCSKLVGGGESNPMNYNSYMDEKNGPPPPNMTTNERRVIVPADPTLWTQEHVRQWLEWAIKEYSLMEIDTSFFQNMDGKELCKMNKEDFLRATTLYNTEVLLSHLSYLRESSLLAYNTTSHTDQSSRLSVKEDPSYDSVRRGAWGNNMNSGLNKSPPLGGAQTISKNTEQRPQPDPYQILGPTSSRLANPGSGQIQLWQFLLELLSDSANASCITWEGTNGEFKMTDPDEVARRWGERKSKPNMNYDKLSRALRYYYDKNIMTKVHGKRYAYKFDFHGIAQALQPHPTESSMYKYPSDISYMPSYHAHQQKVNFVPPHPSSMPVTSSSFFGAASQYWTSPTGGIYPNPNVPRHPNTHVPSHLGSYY
Summary of the method: (§1)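 Human transcription factors were made in yeast as GST fusions, captured on glutathione beads and barcoded with DNA. With a tag-only sample included, the pool was incubated with 200 nmole of a random double-stranded 16-mer DNA library in Tris/NaCl/DTT/glycerol buffer at room temperature for 30 min, then crosslinked with 0.1% formaldehyde after washing, ligated by proximity, amplified and sequenced. For binding signal, each hexamer's read frequency for a factor is divided by its frequency for the tag-only sample.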

[2] = molecular target: T2, ELK1 (Homo sapiens, UniProt P19419 1-428); conditions: protein: recombinant; tags: N-terminal GST; dsDNA, one strand shown
T2 sequence: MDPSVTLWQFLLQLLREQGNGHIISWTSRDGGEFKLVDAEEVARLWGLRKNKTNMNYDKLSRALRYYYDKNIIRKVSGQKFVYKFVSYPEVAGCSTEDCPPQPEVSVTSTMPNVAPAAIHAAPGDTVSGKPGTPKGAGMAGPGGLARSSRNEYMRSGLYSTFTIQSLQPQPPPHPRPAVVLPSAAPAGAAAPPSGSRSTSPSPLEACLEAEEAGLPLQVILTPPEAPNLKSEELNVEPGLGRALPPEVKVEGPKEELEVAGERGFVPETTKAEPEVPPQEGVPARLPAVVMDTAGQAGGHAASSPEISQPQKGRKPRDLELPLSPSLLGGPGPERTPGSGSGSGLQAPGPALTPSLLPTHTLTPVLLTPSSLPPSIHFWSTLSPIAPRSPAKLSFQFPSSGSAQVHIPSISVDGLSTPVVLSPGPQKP
Summary of the method: as §1

[3] = molecular target: T3, GABPA (Homo sapiens, UniProt Q06546 1-454); conditions: protein: recombinant; tags: N-terminal GST; dsDNA, one strand shown
T3 sequence: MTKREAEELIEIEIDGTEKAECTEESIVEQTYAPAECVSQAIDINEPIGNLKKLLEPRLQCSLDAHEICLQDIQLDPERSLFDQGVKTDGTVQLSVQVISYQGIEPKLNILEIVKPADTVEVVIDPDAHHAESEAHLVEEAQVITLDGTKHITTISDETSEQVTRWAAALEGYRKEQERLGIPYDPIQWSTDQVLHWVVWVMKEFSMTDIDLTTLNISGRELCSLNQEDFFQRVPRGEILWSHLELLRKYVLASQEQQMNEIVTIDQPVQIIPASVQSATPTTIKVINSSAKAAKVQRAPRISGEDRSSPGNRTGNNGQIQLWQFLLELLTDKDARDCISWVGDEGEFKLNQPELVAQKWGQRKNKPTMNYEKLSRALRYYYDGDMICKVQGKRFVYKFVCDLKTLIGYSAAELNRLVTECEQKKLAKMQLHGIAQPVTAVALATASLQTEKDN
Summary of the method: as §1

[4] = molecular target: T4, ERG (Homo sapiens, UniProt P11308 1-479); conditions: protein: recombinant; tags: N-terminal GST; dsDNA, one strand shown
T4 sequence: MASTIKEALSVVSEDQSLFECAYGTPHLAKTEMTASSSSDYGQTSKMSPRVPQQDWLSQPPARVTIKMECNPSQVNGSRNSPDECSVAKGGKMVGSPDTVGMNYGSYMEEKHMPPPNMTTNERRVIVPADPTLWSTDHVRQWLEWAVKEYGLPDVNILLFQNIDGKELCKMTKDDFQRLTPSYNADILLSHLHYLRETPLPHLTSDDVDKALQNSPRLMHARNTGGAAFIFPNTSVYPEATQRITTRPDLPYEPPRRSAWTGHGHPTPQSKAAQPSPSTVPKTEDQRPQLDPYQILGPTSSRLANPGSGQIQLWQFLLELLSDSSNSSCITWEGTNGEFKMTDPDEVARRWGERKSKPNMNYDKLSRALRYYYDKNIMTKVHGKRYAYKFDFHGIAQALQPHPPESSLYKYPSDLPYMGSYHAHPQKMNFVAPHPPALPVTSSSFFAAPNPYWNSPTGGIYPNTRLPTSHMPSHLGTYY
Summary of the method: as §1

[5] = molecular target: ELF1 (Homo sapiens, UniProt P32519 1-619); conditions: protein: recombinant; tags: N-terminal GST; dsDNA, one strand shown
Chain of ELF1 (P32519 whole entry): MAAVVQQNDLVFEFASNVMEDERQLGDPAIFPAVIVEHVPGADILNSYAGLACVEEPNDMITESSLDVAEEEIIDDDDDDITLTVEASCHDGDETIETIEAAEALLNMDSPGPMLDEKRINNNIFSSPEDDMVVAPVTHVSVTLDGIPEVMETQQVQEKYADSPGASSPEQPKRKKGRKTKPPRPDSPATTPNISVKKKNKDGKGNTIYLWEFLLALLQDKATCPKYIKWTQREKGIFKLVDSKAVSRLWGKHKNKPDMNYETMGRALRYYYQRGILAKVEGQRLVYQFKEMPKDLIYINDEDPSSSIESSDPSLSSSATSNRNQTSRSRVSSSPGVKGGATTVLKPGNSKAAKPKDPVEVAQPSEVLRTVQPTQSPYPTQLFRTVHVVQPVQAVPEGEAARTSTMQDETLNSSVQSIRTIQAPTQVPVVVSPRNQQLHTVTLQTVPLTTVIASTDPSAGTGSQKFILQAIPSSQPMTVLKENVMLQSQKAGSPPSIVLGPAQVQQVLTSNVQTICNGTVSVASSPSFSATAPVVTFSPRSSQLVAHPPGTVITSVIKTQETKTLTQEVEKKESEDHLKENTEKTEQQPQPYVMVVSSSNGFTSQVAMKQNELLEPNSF
Summary of the method: as §1

[6] = molecular target: T5, EHF (Homo sapiens, UniProt Q9NZC4 1-300); conditions: protein: recombinant; tags: N-terminal GST; dsDNA, one strand shown
T5 sequence: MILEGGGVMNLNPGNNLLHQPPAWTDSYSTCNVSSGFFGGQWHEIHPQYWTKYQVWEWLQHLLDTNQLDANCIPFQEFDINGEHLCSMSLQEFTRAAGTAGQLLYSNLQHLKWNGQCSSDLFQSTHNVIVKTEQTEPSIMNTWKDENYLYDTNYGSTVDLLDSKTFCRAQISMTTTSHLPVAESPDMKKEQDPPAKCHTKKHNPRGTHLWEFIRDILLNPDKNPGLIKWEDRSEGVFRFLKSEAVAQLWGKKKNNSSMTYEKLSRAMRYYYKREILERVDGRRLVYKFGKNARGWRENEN
Summary of the method: as §1

[7] = molecular target: SPI1 (Homo sapiens, UniProt P17947 1-270); conditions: protein: recombinant; tags: N-terminal GST; dsDNA, one strand shown
Summary of the method: as §1

[8] = molecular target: SPIB (Homo sapiens, UniProt Q01892 1-262); conditions: protein: recombinant; tags: N-terminal GST; dsDNA, one strand shown
Chain of SPIB (Q01892 whole entry): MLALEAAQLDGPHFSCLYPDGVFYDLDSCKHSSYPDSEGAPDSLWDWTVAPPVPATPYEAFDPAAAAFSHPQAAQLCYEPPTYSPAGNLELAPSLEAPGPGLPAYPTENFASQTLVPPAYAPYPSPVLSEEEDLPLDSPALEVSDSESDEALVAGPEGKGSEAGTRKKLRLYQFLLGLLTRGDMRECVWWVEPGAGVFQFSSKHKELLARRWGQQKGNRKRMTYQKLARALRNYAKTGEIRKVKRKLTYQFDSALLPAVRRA
Summary of the method: as §1

[9] = molecular target: T6, ELK3 (Homo sapiens, UniProt P41970 1-407); conditions: protein: recombinant; tags: N-terminal GST; dsDNA, one strand shown
T6 sequence: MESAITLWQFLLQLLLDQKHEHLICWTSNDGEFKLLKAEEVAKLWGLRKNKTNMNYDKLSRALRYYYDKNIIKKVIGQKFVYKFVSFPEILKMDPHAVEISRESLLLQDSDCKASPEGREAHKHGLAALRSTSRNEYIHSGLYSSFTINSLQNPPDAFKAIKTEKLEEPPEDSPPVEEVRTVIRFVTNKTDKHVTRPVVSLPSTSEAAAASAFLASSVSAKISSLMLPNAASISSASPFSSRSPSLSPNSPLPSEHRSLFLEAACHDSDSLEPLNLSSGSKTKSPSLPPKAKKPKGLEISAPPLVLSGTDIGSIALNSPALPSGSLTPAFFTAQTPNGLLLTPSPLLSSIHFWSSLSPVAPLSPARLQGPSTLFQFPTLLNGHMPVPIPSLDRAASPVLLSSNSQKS
Summary of the method: as §1

[10] = molecular target: T7, FEV (Homo sapiens, UniProt Q99581 1-238); conditions: protein: recombinant; tags: N-terminal GST; dsDNA, one strand shown
T7 sequence: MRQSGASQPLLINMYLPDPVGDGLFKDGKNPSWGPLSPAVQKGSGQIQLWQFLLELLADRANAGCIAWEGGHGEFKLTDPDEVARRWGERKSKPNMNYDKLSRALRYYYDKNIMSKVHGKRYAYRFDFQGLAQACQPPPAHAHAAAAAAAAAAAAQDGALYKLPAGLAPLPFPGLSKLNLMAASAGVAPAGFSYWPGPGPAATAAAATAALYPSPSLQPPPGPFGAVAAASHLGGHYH
Summary of the method: as §1

[11] = molecular target: ETV5 (Homo sapiens, UniProt P41161 1-510); conditions: protein: recombinant; tags: N-terminal GST; dsDNA, one strand shown
Chain of ETV5 (P41161 whole entry): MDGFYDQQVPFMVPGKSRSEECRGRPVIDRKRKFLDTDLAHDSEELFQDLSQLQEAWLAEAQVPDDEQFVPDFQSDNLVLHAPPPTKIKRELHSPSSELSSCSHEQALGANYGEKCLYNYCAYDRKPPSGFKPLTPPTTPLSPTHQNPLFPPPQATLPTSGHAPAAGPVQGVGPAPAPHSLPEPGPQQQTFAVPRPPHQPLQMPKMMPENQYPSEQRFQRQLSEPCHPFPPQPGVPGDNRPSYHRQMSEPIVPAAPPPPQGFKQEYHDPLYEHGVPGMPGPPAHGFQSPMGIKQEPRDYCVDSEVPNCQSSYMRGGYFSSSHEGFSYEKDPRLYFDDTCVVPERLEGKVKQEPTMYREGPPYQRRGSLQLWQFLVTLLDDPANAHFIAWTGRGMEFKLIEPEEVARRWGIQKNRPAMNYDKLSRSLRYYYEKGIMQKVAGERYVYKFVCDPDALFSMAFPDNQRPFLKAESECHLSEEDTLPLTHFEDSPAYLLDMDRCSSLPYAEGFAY
Summary of the method: as §1

[12] = molecular target: HSF1 (Homo sapiens, UniProt Q00613 1-529); conditions: protein: recombinant; tags: N-terminal GST; chain copies: 3; dsDNA, one strand shown
Chain of HSF1 (Q00613 whole entry): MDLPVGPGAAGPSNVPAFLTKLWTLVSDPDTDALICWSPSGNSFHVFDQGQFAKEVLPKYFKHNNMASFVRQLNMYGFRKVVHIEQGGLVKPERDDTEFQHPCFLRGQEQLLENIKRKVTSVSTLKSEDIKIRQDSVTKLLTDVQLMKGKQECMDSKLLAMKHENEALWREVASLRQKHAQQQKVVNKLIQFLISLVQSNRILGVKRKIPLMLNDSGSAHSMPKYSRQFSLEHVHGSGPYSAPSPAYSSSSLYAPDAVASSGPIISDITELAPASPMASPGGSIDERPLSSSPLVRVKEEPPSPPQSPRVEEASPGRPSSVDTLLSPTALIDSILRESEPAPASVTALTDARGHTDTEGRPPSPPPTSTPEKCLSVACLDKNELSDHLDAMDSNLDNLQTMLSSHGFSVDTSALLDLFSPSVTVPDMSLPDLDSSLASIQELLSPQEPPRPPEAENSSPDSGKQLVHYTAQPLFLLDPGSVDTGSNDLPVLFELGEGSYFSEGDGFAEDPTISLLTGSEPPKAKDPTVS
Summary of the method: as §1

[13] = molecular target: T8, SPIC (Homo sapiens, UniProt Q8N5J4 1-248); conditions: protein: recombinant; tags: N-terminal GST; dsDNA, one strand shown
T8 sequence: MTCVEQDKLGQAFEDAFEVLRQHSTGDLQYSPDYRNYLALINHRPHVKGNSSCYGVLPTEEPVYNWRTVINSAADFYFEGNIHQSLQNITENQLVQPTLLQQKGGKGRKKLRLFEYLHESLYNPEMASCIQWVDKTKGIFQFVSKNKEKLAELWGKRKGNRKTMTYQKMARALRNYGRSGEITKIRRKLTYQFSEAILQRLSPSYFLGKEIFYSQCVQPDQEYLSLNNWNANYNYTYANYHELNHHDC
Summary of the method: as §1

[14] = molecular target: ELF4 (Homo sapiens, UniProt Q99607 1-663); conditions: protein: recombinant; tags: N-terminal GST; dsDNA, one strand shown
Chain of ELF4 (Q99607 whole entry): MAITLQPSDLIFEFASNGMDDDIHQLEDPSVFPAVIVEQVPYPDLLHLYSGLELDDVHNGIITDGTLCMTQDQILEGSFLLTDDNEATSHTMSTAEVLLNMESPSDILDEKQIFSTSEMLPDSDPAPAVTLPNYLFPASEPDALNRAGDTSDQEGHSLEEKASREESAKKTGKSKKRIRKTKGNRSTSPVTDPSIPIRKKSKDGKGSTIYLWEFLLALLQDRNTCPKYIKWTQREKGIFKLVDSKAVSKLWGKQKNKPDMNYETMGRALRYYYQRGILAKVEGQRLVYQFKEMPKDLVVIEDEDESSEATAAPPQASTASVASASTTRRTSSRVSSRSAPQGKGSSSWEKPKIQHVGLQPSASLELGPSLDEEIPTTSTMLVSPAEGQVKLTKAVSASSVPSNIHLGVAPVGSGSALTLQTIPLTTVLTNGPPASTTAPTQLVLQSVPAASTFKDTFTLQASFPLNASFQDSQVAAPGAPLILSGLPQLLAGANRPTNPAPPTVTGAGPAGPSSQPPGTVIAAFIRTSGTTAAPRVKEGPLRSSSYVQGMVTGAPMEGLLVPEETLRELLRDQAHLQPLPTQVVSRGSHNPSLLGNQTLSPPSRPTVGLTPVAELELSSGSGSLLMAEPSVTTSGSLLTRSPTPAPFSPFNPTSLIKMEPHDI
Summary of the method: as §1

[15] = molecular target: T9, ELK4 (Homo sapiens, UniProt P28324-2 1-405); conditions: protein: recombinant; tags: N-terminal GST; dsDNA, one strand shown
T9 sequence: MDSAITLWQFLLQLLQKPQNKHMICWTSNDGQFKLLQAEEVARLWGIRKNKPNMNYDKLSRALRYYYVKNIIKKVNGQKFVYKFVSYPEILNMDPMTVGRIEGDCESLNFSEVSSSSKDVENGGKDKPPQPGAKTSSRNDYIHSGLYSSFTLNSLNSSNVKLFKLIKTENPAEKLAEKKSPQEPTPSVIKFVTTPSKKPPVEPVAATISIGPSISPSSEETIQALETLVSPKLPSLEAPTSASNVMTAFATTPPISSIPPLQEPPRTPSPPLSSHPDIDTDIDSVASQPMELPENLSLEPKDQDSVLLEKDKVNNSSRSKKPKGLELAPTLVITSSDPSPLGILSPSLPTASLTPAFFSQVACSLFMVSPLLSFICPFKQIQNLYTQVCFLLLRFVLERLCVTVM
Summary of the method: as §1

[16] = molecular target: T10, ETV2 (Homo sapiens, UniProt O00321 1-342); conditions: protein: recombinant; tags: N-terminal GST; dsDNA, one strand shown
T10 sequence: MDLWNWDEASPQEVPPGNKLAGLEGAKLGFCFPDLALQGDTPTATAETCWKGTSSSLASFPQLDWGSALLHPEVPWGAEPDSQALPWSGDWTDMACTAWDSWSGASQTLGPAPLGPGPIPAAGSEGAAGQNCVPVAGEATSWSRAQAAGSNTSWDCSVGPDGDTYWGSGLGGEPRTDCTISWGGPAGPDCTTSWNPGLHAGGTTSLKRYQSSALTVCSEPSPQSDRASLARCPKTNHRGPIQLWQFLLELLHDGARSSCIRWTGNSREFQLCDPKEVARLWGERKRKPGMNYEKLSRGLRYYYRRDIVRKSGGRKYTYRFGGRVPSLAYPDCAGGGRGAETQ
Summary of the method: as §1

[17] = molecular target: T11, ELF3 (Homo sapiens, UniProt P78545 1-371); conditions: protein: recombinant; tags: N-terminal GST; dsDNA, one strand shown
T11 sequence: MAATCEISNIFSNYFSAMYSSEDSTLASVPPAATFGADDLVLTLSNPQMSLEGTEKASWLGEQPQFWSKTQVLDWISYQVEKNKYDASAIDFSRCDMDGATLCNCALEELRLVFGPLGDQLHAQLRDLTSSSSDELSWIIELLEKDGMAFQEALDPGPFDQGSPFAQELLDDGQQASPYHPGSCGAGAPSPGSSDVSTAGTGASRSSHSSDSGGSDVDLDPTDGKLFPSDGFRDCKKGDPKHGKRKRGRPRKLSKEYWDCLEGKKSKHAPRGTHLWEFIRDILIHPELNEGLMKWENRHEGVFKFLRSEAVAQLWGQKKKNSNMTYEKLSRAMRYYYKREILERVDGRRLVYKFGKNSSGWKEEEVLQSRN
Summary of the method: as §1

[18] = molecular target: CRX (Homo sapiens, UniProt O43186 1-299); conditions: protein: recombinant; tags: N-terminal GST; dsDNA, one strand shown
Chain of CRX (O43186 whole entry): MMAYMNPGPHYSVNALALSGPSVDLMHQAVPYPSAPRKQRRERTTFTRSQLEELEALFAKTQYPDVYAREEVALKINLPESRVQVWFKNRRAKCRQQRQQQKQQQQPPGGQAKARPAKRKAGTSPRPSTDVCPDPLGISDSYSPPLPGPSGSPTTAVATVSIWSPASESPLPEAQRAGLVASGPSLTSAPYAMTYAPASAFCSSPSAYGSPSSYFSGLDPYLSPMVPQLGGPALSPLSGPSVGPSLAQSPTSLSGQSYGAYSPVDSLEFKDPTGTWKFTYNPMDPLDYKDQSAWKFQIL
Summary of the method: as §1

[19] = molecular target: ETV1 (Homo sapiens, UniProt P50549 1-477); conditions: protein: recombinant; tags: N-terminal GST; dsDNA, one strand shown
Chain of ETV1 (P50549 whole entry): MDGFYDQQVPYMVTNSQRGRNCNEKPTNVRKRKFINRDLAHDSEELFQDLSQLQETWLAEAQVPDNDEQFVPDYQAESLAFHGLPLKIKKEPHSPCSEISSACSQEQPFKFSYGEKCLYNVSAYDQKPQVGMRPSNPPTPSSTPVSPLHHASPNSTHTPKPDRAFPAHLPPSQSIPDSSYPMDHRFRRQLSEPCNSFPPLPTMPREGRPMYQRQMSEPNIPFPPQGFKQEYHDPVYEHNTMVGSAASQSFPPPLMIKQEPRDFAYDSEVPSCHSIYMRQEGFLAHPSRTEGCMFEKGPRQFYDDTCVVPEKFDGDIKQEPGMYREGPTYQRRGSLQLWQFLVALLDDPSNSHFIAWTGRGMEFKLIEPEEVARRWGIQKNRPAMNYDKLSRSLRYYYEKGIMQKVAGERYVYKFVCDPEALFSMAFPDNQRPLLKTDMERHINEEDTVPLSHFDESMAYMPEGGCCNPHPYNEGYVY
Summary of the method: as §1

In the case of CTCGAA, the binding signal [1] is reported as 1.23 fold enrichment (6-mer frequency, TF over GST control), the binding signal [2] is reported as 1.12 fold enrichment (6-mer frequency, TF over GST control) and the binding signal [3] is reported as 1.26 fold enrichment (6-mer frequency, TF over GST control). For the same sequence, the binding signal [4] was 1.13 fold enrichment (6-mer frequency, TF over GST control), the binding signal [5] was 1.18 fold enrichment (6-mer frequency, TF over GST control) and the binding signal [6] was 1.21 fold enrichment (6-mer frequency, TF over GST control). For the same sequence, the binding signal [7] was 1.17 fold enrichment (6-mer frequency, TF over GST control), the binding signal [8] was 1.12 fold enrichment (6-mer frequency, TF over GST control) and the binding signal [9] was 1.21 fold enrichment (6-mer frequency, TF over GST control). The binding signal [10] was 1.17 fold enrichment (6-mer frequency, TF over GST control), the binding signal [11] was 1.2 fold enrichment (6-mer frequency, TF over GST control) and the binding signal [12] was 4.2 fold enrichment (6-mer frequency, TF over GST control). The binding signal [13] was 1.15 fold enrichment (6-mer frequency, TF over GST control), the binding signal [14] was 1.2 fold enrichment (6-mer frequency, TF over GST control) and the binding signal [15] was 1.34 fold enrichment (6-mer frequency, TF over GST control). The binding signal [16] was 1.16 fold enrichment (6-mer frequency, TF over GST control), the binding signal [17] was 1.11 fold enrichment (6-mer frequency, TF over GST control) and the binding signal [18] was 1.9 fold enrichment (6-mer frequency, TF over GST control). The binding signal [19] was 1.1 fold enrichment (6-mer frequency, TF over GST control).
